Bioassay records: PubChem, University of Kansas High Throughput Screening Laboratory
mHTT-CaM PPI inh: mutant huntingtin-calmodulin interaction inhibitors – biochemical, AlphaScreen, primary screen; 190,000 compounds, 3.6% hits; AlphaScreen His-mHTT/GST-CaM binding, luminescence; P42858; inhibition, % at 15 µM;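 also: 0% = both proteins with DMSO and 100% = one protein alone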
Target sequence (P42858 whole entry, looked up, stated change not applied): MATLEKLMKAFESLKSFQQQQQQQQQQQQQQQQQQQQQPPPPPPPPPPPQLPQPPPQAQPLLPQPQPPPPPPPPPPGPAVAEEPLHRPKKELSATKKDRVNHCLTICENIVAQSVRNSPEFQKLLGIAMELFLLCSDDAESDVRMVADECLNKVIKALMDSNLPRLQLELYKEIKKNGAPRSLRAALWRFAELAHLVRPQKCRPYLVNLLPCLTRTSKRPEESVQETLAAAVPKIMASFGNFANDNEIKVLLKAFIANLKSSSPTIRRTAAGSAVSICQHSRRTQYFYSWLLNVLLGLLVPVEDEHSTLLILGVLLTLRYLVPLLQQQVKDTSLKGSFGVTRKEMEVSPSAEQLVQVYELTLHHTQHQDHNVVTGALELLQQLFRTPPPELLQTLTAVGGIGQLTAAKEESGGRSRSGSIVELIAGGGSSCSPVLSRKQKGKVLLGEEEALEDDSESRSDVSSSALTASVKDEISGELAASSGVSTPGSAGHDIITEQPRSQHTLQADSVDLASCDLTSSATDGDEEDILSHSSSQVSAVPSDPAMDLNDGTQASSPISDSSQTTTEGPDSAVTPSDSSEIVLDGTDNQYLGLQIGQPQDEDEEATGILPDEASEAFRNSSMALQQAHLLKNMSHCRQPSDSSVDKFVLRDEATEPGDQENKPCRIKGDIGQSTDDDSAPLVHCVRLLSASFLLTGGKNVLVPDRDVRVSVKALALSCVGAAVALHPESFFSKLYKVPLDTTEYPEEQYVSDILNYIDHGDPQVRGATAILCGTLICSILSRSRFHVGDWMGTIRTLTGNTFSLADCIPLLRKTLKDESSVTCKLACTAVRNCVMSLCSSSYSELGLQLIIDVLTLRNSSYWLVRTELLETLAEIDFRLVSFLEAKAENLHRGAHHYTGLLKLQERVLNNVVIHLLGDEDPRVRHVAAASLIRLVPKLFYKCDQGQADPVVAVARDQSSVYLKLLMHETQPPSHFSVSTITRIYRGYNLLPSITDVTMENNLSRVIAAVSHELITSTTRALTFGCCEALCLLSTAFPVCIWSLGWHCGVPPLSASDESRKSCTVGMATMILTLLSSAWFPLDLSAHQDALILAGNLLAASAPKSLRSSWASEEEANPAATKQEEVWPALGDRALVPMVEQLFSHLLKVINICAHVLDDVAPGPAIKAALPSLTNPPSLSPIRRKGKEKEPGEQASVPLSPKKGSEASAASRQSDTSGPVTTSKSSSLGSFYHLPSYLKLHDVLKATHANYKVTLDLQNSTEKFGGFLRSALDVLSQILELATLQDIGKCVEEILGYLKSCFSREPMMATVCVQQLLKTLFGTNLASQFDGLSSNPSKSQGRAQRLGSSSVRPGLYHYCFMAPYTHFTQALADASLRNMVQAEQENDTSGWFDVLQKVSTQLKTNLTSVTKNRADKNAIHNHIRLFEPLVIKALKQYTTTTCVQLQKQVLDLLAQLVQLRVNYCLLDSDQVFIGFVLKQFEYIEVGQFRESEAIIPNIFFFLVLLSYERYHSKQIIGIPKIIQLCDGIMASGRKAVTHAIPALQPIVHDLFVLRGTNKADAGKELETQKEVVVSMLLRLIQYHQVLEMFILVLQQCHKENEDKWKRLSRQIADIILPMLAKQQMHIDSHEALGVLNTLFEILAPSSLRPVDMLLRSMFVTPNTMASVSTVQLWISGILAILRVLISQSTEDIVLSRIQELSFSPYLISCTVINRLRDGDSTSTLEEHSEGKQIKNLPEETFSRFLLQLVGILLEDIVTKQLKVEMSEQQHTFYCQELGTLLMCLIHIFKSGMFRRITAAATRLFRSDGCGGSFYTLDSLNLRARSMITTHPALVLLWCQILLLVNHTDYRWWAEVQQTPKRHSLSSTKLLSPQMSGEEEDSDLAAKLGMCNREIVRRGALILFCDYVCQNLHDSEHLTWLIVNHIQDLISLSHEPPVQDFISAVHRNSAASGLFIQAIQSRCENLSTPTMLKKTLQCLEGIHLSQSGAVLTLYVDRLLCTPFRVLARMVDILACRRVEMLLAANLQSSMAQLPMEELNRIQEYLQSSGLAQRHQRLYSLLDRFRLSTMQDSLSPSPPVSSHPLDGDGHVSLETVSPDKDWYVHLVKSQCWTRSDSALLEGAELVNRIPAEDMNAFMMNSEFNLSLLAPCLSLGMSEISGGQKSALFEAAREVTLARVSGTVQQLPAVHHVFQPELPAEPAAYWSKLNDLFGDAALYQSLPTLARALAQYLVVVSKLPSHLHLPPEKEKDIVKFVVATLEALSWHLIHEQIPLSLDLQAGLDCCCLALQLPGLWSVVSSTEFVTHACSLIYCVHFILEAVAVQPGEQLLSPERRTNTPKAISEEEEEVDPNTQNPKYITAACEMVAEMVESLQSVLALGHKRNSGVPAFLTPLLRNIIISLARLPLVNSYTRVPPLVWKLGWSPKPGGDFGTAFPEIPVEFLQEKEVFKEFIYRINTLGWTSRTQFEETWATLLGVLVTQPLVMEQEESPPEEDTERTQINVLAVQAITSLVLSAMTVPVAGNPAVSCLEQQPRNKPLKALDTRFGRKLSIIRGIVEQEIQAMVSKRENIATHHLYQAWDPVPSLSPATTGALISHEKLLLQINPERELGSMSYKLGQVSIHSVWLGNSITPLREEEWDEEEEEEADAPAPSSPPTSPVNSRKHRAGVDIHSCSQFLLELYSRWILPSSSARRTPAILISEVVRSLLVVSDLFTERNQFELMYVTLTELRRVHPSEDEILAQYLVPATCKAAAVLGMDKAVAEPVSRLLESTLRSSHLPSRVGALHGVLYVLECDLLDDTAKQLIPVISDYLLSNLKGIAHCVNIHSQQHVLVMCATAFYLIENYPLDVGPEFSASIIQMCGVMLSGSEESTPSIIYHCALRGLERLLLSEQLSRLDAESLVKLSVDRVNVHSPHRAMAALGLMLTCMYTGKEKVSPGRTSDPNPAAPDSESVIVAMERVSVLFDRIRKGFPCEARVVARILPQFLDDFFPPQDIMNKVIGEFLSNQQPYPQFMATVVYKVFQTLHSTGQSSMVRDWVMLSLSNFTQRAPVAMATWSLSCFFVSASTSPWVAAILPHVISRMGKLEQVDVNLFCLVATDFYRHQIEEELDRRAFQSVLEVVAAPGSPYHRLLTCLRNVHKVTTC
Pf apPOL block: Pf-apPOL inhibitors, biochemical, fluorescence; Recombinant Pf-apPOL, molecular beacon fluorescence, 1.5 h; 210,000 compounds, 0.25% hits; inhibition, % at 10 µM; Plasmodium falciparum apicoplast DNA polymerase (apPOL); AID 1794808, 2022
Starred values were filed as active, the others as inactive. Only some compounds are listed: those with a hit (about 3.6% of all), similar ones and a draw of the others. Rule as the data show it: active = inhibition above about 50%; inactive = the rest.

Results for O=C(c1ccc(N2CCC3(CC2)OCCO3)c([N+](=O)[O-])c1)N1CCOCC1 ?
mHTT-CaM PPI inh: 1.0; Pf apPOL block: -1.7

What do the screens show for `O=C(Nc1nnc(-c2ccno2)o1)c1ccc2ncsc2c1`?
mHTT-CaM PPI inh: 90.0*; Pf apPOL block: 57.1*

What do the screens show for `Cc1ccc(C(=O)N2CCC(CCNS(=O)(=O)c3ccccc3)CC2)cc1`?
mHTT-CaM PPI inh: 36.6; Pf apPOL block: -3.2

What do the screens show for `CN(C)c1ccc(/C=C/C=C/c2cc[n+](C)cc2)cc1`?
mHTT-CaM PPI inh: 60.0*; Pf apPOL block: -13.5

What do the screens show for `Cc1ccc2nc(-c3cc(N=Cc4cccc([N+](=O)[O-])c4O)ccc3O)[nH]c2c1`?
mHTT-CaM PPI inh: 59.0*; Pf apPOL block: 0.3

Results for CCc1nc(-c2ccccc2O)n(-c2ccccc2)n1 ?
mHTT-CaM PPI inh: 2.1; Pf apPOL block: -7.9

How did COc1cc(C2Nc3c(Cl)cccc3C3C=CCC32)cc(OC)c1OC (stereo not drawn) do in these assays?
mHTT-CaM PPI inh: 70.0*; Pf apPOL block: -4.2

What do the screens show for `CC(C)(C)c1ccc(C(=O)NNC(=S)Nc2ccc3c(c2)OCO3)cc1`?
Pf apPOL block: -122.6

Results for Cc1cccc(NS(=O)(=O)c2ccc(Cl)cc2)n1 ?
mHTT-CaM PPI inh: -2.0; Pf apPOL block: 0.4

How did CCOC(=O)c1c(NC(C)=O)sc(SSc2sc(NC(C)=O)c(C(=O)OCC)c2C)c1C do in these assays?
mHTT-CaM PPI inh: 7.8

How did O=C(CSc1cn(Cc2ccccc2Cl)c2ccccc12)N1CCCCC1 do in these assays?
mHTT-CaM PPI inh: 53.0*; Pf apPOL block: -6.9

Results for Cc1onc(-c2ccccc2Cl)c1C(=O)NCC1(O)CCc2ccccc21 (stereo not drawn) ?
mHTT-CaM PPI inh: -15.8; Pf apPOL block: 0.8

Results for COc1ccc(Cl)cc1NC(=O)c1ccc(OC)c([N+](=O)[O-])c1 ?
mHTT-CaM PPI inh: -2.5; Pf apPOL block: -2.8

What do the screens show for `CC1CCCN(C(=O)c2ccc(Cl)cc2[N+](=O)[O-])C1` (stereo not drawn)?
mHTT-CaM PPI inh: 2.7; Pf apPOL block: 80.4*

What do the screens show for `Nc1ccccc1-c1nnc(SCc2ccccc2)[nH]c1=O`?
mHTT-CaM PPI inh: 2.0; Pf apPOL block: 4.4

Results for O=C(Nc1ccc(Cl)cc1)C(O)(c1ccccc1)c1ccccc1 ?
mHTT-CaM PPI inh: -1.9; Pf apPOL block: -15.4

Results for O=[N+]([O-])c1ncn(Cc2cccc(Br)c2)n1 ?
mHTT-CaM PPI inh: -2.8; Pf apPOL block: 3.4

What do the screens show for `N=C1S/C(=C\c2ccco2)C(=O)N1c1nonc1N`?
mHTT-CaM PPI inh: 93.0*; Pf apPOL block: 1.4

What do the screens show for `CN(C)c1ccc(C2C(C#N)=C(N)N(c3ccc(Br)cc3)C3=C2C(=O)CCC3)cc1` (stereo not drawn)?
mHTT-CaM PPI inh: 100.0*; Pf apPOL block: -0.8

How did Cc1ccc(CC(=O)Nc2cccn3c(C)nnc23)cc1 do in these assays?
mHTT-CaM PPI inh: -0.7; Pf apPOL block: -1.1

Results for CCCS(=O)(=O)N1CCCn2nc(-c3cccc(OC)c3)cc2C1 ?
mHTT-CaM PPI inh: 7.7; Pf apPOL block: -0.9

How did N#Cc1c(N)nc(SCC(=O)c2ccc(O)c(O)c2)c(C#N)c1-c1cccc(Cl)c1 do in these assays?
mHTT-CaM PPI inh: 85.0*; Pf apPOL block: 3.5

How did Cc1cc(NC(=O)CSc2nnc(-c3ccco3)c(-c3ccco3)n2)no1 do in these assays?
mHTT-CaM PPI inh: 69.0*; Pf apPOL block: -5.1

How did CC1CCN(S(=O)(=O)N2CCC(C(=O)NCc3ccc(F)cc3)CC2)CC1 do in these assays?
mHTT-CaM PPI inh: -7.0; Pf apPOL block: -15.0

Results for N#C/C(=C\c1cn[nH]c1-c1ccccc1)S(=O)(=O)c1ccc(Cl)cc1 ?
mHTT-CaM PPI inh: 89.0*; Pf apPOL block: 12.0

Results for O=C(Nc1ccc2c(c1)OCCO2)c1ccnc(N2CCNC(c3ccccc3)C2)c1 (stereo not drawn) ?
mHTT-CaM PPI inh: 16.2; Pf apPOL block: 3.7

How did O=C(NCc1cccs1)Nc1nc(-c2ccccn2)cs1 do in these assays?
mHTT-CaM PPI inh: 99.5*; Pf apPOL block: -6.9

Results for O=C(NCc1n[nH]c(=O)c2ccccc12)c1cc(-c2ccco2)[nH]n1 ?
mHTT-CaM PPI inh: 30.7; Pf apPOL block: 77.6*

Results for O=C(Cc1nc(-c2ccccn2)n[nH]1)Nc1cccc(F)c1 ?
mHTT-CaM PPI inh: 99.2*; Pf apPOL block: -13.0

Results for COc1cc2c(cc1OC)C(C1=NC(C)(C)Cc3ccccc31)=NC(C)(C)C2 ?
mHTT-CaM PPI inh: 13.0; Pf apPOL block: -2.1

Results for Cc1cccc(C(=O)Nc2ccc(F)cc2)c1 ?
mHTT-CaM PPI inh: -1.1; Pf apPOL block: -4.4

What do the screens show for `COCCC1CCN(C(=O)c2c(F)cccc2Cl)CC1`?
mHTT-CaM PPI inh: -1.7; Pf apPOL block: -3.7

How did O=C(CSc1cn(Cc2ccc(Cl)cc2)c2ccccc12)Nc1ccc2c(c1)OCO2 do in these assays?
mHTT-CaM PPI inh: 64.0*; Pf apPOL block: -3.4

Results for O=C(NCc1nnnn1-c1ccc(Cl)cc1)c1c(F)cccc1F ?
mHTT-CaM PPI inh: -7.6; Pf apPOL block: -1.6

How did O=C(c1nn2c(c1Cl)NC(c1ccccc1)CC2C(F)(F)F)N1CCCCC1 (stereo not drawn) do in these assays?
mHTT-CaM PPI inh: 14.0; Pf apPOL block: -0.9

Results for COc1cc(Br)c(CNc2cc(C)ccc2C)cc1OC ?
mHTT-CaM PPI inh: 41.8; Pf apPOL block: -1.4

How did COc1ccc(N2C(=O)CCC(C(=O)Nc3cc(OC)ccc3OC)C2c2ccc(F)cc2)cc1 (stereo not drawn) do in these assays?
mHTT-CaM PPI inh: 38.0; Pf apPOL block: -1.6

How did Cc1c(C(C)(C)C)sc(=NS(=O)(=O)c2cccc([N+](=O)[O-])c2)n1C do in these assays?
mHTT-CaM PPI inh: 29.0; Pf apPOL block: -3.7

What do the screens show for `c1nc(NCCN2CCOCC2)c2sc3nc(N4CCOCC4)c4c(c3c2n1)CCCC4`?
mHTT-CaM PPI inh: 55.0*; Pf apPOL block: 0.0

Results for COC(=O)CSc1nc2c(-c3ccccc3)cn(C)c2c(=O)n1C(C)C ?
mHTT-CaM PPI inh: -18.0; Pf apPOL block: -1.9

Results for Cc1ccccc1NC1=C(N2CCOCC2)C(=O)c2ccccc2C1=O ?
mHTT-CaM PPI inh: 5.0; Pf apPOL block: 2.5

How did OC(COc1ccc(F)cc1)CN1CCN(c2cccc(Cl)c2)CC1 (stereo not drawn) do in these assays?
mHTT-CaM PPI inh: 80.7*; Pf apPOL block: -2.5

Results for Cc1ccc(-n2[nH]c(=O)c(C=c3c(C)c(C#N)c4nc5ccccc5n4c3=O)c2O)cc1C ?
mHTT-CaM PPI inh: 46.0; Pf apPOL block: -4.7

What do the screens show for `CN(C)C(=O)c1cc(N2CCOCC2)nc2ccccc12`?
mHTT-CaM PPI inh: -4.0; Pf apPOL block: 1.0

What do the screens show for `CN1/C(=C/C=C/c2ccc3ccccc3[n+]2C)C=Cc2ccccc21`?
mHTT-CaM PPI inh: 100.0*; Pf apPOL block: -3.2

How did CCN(C)C(=O)C(C1CCCC1)N1CCN(C(=O)C2CCCCC2)CC1 (stereo not drawn) do in these assays?
mHTT-CaM PPI inh: 9.8; Pf apPOL block: -0.4

Results for O=C(Cc1ccccc1Cl)N1CCC2(C1)C(=O)Nc1ccccc12 (stereo not drawn) ?
mHTT-CaM PPI inh: 1.2; Pf apPOL block: -5.5
